Data: the supplement of paper PMC5662767
Counter-ions that a name gives are not always drawn.

System: Drosophila S2 cl14 SmoIP sensor cells
Test: normalized SmoIP GFP fluorescence (untreated unstimulated = 0%, untreated Hh-stimulated = 100%); higher = more Smo activation sensor fluorescence
Conditions: compound concentration: 2 uM, 24 h
[1] = stimulation: Hh conditioned medium (+Hh)
[2] = stimulation: mock conditioned medium (-Hh)
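Further: flow cytometry read-out as median GFP intensity of gated cells, compounds added 30 min before Hh-conditioned or mock medium, mock-treated cells serving as unstimulated baseline.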

Structure (SMILES) | normalized SmoIP GFP fluorescence [1] | normalized SmoIP GFP fluorescence [2]
CCN(CC)CCCCNc1ncc2cc(-c3cc(OC)cc(OC)c3)c(NC(=O)NC(C)(C)C)nc2n1 | 123% | 8.79%
COc1ccc(C2=N[C@@H](c3ccc(Cl)cc3)[C@@H](c3ccc(Cl)cc3)N2C(=O)N2CCNC(=O)C2)c(OC(C)C)c1 [Nutlin-3] | 90.4% | 2.11%
N[C@@H](CC(=O)N1CCn2c(nnc2C(F)(F)F)C1)Cc1cc(F)c(F)cc1F [Sitagliptin] | 103% | -1.74%
CCOc1cc([C@@H](CS(C)(=O)=O)N2C(=O)c3cccc(NC(C)=O)c3C2=O)ccc1OC | 142% | -14.5%
CCN1CCN(Cc2ccc(-c3cc4c(N[C@H](C)c5ccccc5)ncnc4[nH]3)cc2)CC1 | 97% | 6.52%
CC(C)(F)C[C@H](N[C@@H](c1ccc(-c2ccc(S(C)(=O)=O)cc2)cc1)C(F)(F)F)C(=O)NC1(C#N)CC1 [Odanacatib-(MK0822)] | 110% | -4.25%
CC(=O)Nc1ccc(NC(=S)NC(=O)c2ccc(C(C)(C)C)cc2)cc1 [tenovin-1] | 97% | -4.47%
CCOC(=O)c1ccc(OC(=O)CCCCCNC(=N)N)cc1 [gabexate-mesylate] | 120% | -12.6%
CNC(=O)Nc1ccc(-c2nc(N3CC4CCC(C3)O4)c3cnn(C4CCC5(CC4)OCCO5)c3n2)cc1 | 41.3% | -8.33%
O=c1ncccn1[C@@H]1O[C@H](CO)[C@@H](O)[C@H]1O [zebularine] | 108% | -3.16%
C#CCN[C@@H]1CCc2ccccc21 [rasagiline-mesylate] | 120% | -13.4%
CCCS(=O)(=O)Nc1ccc(F)c(C(=O)c2c[nH]c3ncc(Cl)cc23)c1F | 108% | -0.0496%
CC(C)(C)c1ccc(C(=O)CCCN2CCC(OC(c3ccccc3)c3ccccc3)CC2)cc1 [ebastine] | 135% | 18.3%
O=C(CCCS)NC1CCN(C(=O)COc2ccc(Cl)cc2Cl)CC1 [k-ras-g12c-inhibitor-6] | 113% | -2.82%
CCC[C@H](NC(=O)[C@@H]1[C@H]2CCC[C@H]2CN1C(=O)[C@@H](NC(=O)[C@@H](NC(=O)c1cnccn1)C1CCCCC1)C(C)(C)C)C(=O)C(=O)NC1CC1 [Telaprevir(VX-950)] | 120% | 1.03%
CCCCOc1cc(C(=O)NCCN(CC)CC)c2ccccc2n1 [dibucaine-cinchocaine-hcl] | 113% | 0.361%
CNC(=O)c1cc(Oc2ccc(NC(=O)Nc3ccc(Cl)c(C(F)(F)F)c3)cc2)ccn1 [sorafenib] | 107% | 9.54%
Cn1cncc1[C@@](N)(c1ccc(Cl)cc1)c1ccc2c(c1)c(-c1cccc(Cl)c1)cc(=O)n2C | 141% | 43.9%
CN(C)CC(c1ccc(O)cc1)C1(O)CCCCC1 (stereo unspecified) [desvenlafaxine] | 105% | -0.889%
Cc1c(Cl)cccc1Nc1ccccc1C(=O)O [tolfenamic-acid] | 88.3% | -15.3%
N#C/C(=C(/N)Sc1ccc(N)cc1)c1ccccc1C(F)(F)F | 131% | 10.2%
CC1(C)O[C@@H]2[C@@H](CO[C@@]3(COS(N)(=O)=O)OC(C)(C)O[C@@H]23)O1 [Topiramate] | 114% | 5.45%
Cc1cc(N2CCOCC2)ccc1Nc1nc(NC2CCCCC2)c2[nH]cnc2n1 | 93.8% | -2.64%
CNC(=O)c1cccc(-c2ccc3c(N4CCOC[C@@H]4C)nc(N4CCOC[C@@H]4C)nc3n2)c1 | 65.7% | -4.47%
CC1(C)Cc2c(-c3ccccc3)c(-c3ccc(Cl)cc3)c(CC(=O)O)n2C1 [licofelone] | 121% | -11.2%

Structure (SMILES) | normalized SmoIP GFP fluorescence [1] | normalized SmoIP GFP fluorescence [2]
Cc1[nH]nc2ccc(-c3cncc(OC[C@@H](N)Cc4ccccc4)c3)cc12 | 134% | 8.54%
COCCc1ccc(OCC(O)CNC(C)C)cc1 (stereo unspecified) [metoprolol-tartrate] | 138% | -9.85%
Nc1ccc(-c2ccc3ncc4ccc(=O)n(-c5cccc(C(F)(F)F)c5)c4c3c2)cn1 [torin-2] | 59.5% | -9.64%
CN1CCN(C(=O)c2cc3cc(Cl)ccc3[nH]2)CC1 | 101% | -2.71%
COc1ccccc1N1CCN(CCN(C(=O)C2CCCCC2)c2ccccn2)CC1 | 125% | 7.01%
NCC(=O)Nc1ccc(-n2nc(C(F)(F)F)cc2-c2ccc3c(ccc4ccccc43)c2)cc1 | 100% | 0.812%
Cc1cccc(Nc2ccccc2C(=O)O)c1C [mefenamic-acid] | 111% | -1.23%
O=C(c1ccc(/C=C/c2n[nH]c3ccccc23)cc1)N1CCNCC1 | 83% | -1.34%
NC(=O)c1cccc(-c2cccc(OC(=O)NC3CCCCC3)c2)c1 | 134% | -7.15%
Cc1ccc(N(CC2=NCCN2)c2cccc(O)c2)cc1 [phentolamine-mesilate] | 128% | -15.3%
COC(=O)N1CCN(Cc2cccc(NC(=O)Nc3ccc(C)nc3)c2F)CC1 | 125% | -11.4%
COC1CCN(C(=O)c2cc(Cc3n[nH]c(=O)c4ccccc34)ccc2F)CC1 | 103% | -3.5%
Cc1ccc(NC(=O)c2cccc(N(C)C)c2)cc1NC(=O)c1ccc(O)cc1 | 120% | -14.7%
c1cc(-c2cnn3cc(-c4ccc(N5CCNCC5)cc4)cnc23)c2cccnc2c1 | 120% | 2.12%
CC(C)C(=O)Oc1ccc(CO)cc1[C@H](CCN(C(C)C)C(C)C)c1ccccc1 [Fesoterodine-fumarate-Toviaz] | 110% | -4.53%
COC(=O)[C@H](c1ccccc1Cl)N1CCc2sccc2C1 [Clopidogrel-bisulfate] | 113% | 2.97%
CNC(=O)[C@H](Cc1ccccc1)NC(=O)[C@H](CC(C)C)[C@H](CSc1cccs1)C(=O)NO | 94.8% | -2.48%
CCN(c1cc(-c2ccc(CN3CCOCC3)cc2)cc(C(=O)NCc2c(C)cc(C)[nH]c2=O)c1C)C1CCOCC1 | 106% | -3.39%
Nc1ccc2ncnc(NCCc3ccc(Oc4ccccc4)cc3)c2c1 | 45.5% | 39.1%
CC(=O)O[C@]1(C(C)=O)CC[C@H]2[C@@H]3C=C(Cl)C4=CC(=O)[C@@H]5C[C@@H]5[C@]4(C)[C@H]3CC[C@@]21C [cyproterone-acetate] | 142% | -6.79%
CC1=C(C(=O)OC(C)C)C(c2cccc([N+](=O)[O-])c2)C(C(=O)OC2CN(C(c3ccccc3)c3ccccc3)C2)=C(N)N1 (stereo unspecified) [azelnidipine] | 111% | -1.23%
CCNC(=O)Nc1ccc(-c2nc3c(c(N4CCOC[C@@H]4C)n2)CCN(C2COC2)C3)cc1 | 93.3% | -0.151%
CCCS(=O)(=O)Nc1ccc(F)c(C(=O)c2c[nH]c3ncc(-c4ccc(Cl)cc4)cc23)c1F | 91.2% | 3.72%
C[C@@]1(c2cc(-c3cncnc3)c(F)cc2F)CCSC(N)=N1 | 97% | 10.2%
O=C(c1cncc(Br)c1)N1CCC(N2CCCC2)CC1 | 98.8% | 1.35%

Structure (SMILES) | normalized SmoIP GFP fluorescence [1] | normalized SmoIP GFP fluorescence [2]
CC(=O)OCC[N+](C)(C)C [Acetylcholine-chloride] | 104% | -16.8%
CCc1ccc(/C=C2/SC(=S)NC2=O)cc1 | 105% | -1.63%
CC(=O)Oc1ccccc1C(=O)O [aspirin-acetylsalicylic-acid] | 101% | -6.51%
NC(=O)c1ccc(I)c([N+](=O)[O-])c1 | 115% | -5.22%
CNC(=O)c1ccc(N2C(=S)N(c3cnc(C#N)c(C(F)(F)F)c3)C(=O)C23CCC3)cc1F | 105% | -0.0369%
CN1CCN(CCCN2c3ccccc3Sc3ccc(C(F)(F)F)cc32)CC1 [trifluoperazine-dihydrochloride] | 108% | 4%
C[C@H]1[C@H](C)CC[C@]2(C(=O)O)CC[C@]3(C)C(=CC[C@@H]4[C@@]5(C)C[C@@H](O)[C@H](O)[C@@](C)(CO)[C@@H]5CC[C@]43C)[C@H]12 [Asiatic-acid] | 143% | -15.4%
CC(C)c1noc(N2CCC(COc3ccc(-c4ccc(S(C)(=O)=O)cc4)nc3)CC2)n1 | 110% | -3.09%
CC1(C)CC(=O)c2c(C(F)(F)F)nn(-c3ccc(C(N)=O)c(N[C@H]4CC[C@H](O)CC4)c3)c2C1 | 178% | 12.3%
O=C(NCCS(=O)(=O)c1ccc(C(F)(F)F)cn1)c1ccc(Cl)cc1 | 120% | -14.9%
O=C(NCCN1CCOCC1)c1ccc(Cl)cc1 [moclobemide] | 108% | -3.05%
O=C(NCc1cccc(O)c1)Nc1nc(-c2ccncc2)cs1 | 107% | -2.93%
O=C1CCc2cc(OCCCCc3nnnn3C3CCCCC3)ccc2N1 [Cilostazol] | 116% | 2.11%
O=C(Nc1ccccc1-c1cn2c(CN3CCNCC3)csc2n1)c1cnc2ccccc2n1 | 107% | 1.57%
COc1ccc(-c2cc3c(C)nc(N)nc3n([C@H]3CC[C@H](OCCO)CC3)c2=O)cn1 | 87.2% | -29.5%
COc1cc2nccc(Oc3ccc(NC(=O)Nc4cc(C)on4)c(Cl)c3)c2cc1OC | 111% | 1.89%
COc1cc2nc(N3CCN(C(=O)C4COc5ccccc5O4)CC3)nc(N)c2cc1OC (stereo unspecified) [Doxazosin-mesylate] | 105% | 8.14%
Cc1onc(-c2ccccc2)c1-c1ccc(S(N)(=O)=O)cc1 [valdecoxib] | 104% | -5.49%
O=C(c1ccc(Nc2nccc(-c3cc4ccccc4s3)n2)cc1)N1CCC(N2CCCC2)CC1 | 106% | 1.1%
CC1CCc2cc(F)cc3c(=O)c(C(=O)O)cn1c23 (stereo unspecified) [flumequine] | 106% | -3.79%
Cc1cnc(-c2cnc(NCCNc3ccc(C#N)cn3)nc2-c2ccc(Cl)cc2Cl)[nH]1 | 118% | -0.151%
C[C@]1(O)C[C@@H](c2nc(-c3ccc4ccc(-c5ccccc5)nc4c3)c3c(N)nccn32)C1 | 108% | -11%
CC(C)N(CCCNC(=O)Nc1ccc(C(C)(C)C)cc1)C[C@H]1O[C@@H](n2cc(Br)c3c(N)ncnc32)[C@H](O)[C@@H]1O | 140% | 0.986%
